Results taken from the supplement of paper PMC6555819.

Key:
Experiment in all cases: PBM binding z-score (relative to random genomic background probes); higher = stronger binding; sequences stand for … in GC…GCGATTGACAGCGTAGAATGAAGG
[1] = test system: FXR:RXRa (NR concentration 270 nM, RXRa partner concentration 90 nM)
How it was run: (§1)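 Custom Agilent 4×180K protein-binding microarrays carried double-stranded probes. Their 34-nt variable regions held direct-repeat seeds, single-nucleotide variants, half-site ablations and random human genomic background sequences. Arrays were incubated 1 h with ligand-free nuclear receptor dimers in PBS pH 7.4, 2% milk, 0.02% Triton X-100, 1 mM DTT, 0.2 mg/mL BSA and 0.4 mg/ml salmon testes DNA. Antibodies against each partner (one per run) detected binding, and scanned fluorescence was regression-normalized. Binding z-scores use random background probes as reference.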

[2] = test system: LXRa:RXRa (NR concentration 270 nM, RXRa partner concentration 90 nM)
How it was run: as §1

[3] = test system: LXRa homodimer (NR concentration 270 nM)
How it was run: as §1

[4] = test system: LXRb:RXRa (NR concentration 270 nM, RXRa partner concentration 90 nM)
How it was run: as §1

[5] = test system: LXRb homodimer (NR concentration 270 nM)
How it was run: as §1

[6] = test system: PPARa:RXRa (NR concentration 270 nM, RXRa partner concentration 90 nM)
How it was run: as §1

[7] = test system: PPARg:RXRa (NR concentration 180 nM, RXRa partner concentration 90 nM)
How it was run: as §1

[8] = test system: PPARg:RXRa 270nM:90nM, anti-RXR (NR concentration 270 nM, RXRa partner concentration 90 nM)
How it was run: as §1

[9] = test system: PPARg:RXRa 30nM:10nM, anti-RXR (NR concentration 30 nM, RXRa partner concentration 10 nM)
How it was run: as §1

[10] = test system: PPARg:RXRa 90nM:30nM, anti-RXR (NR concentration 90 nM, RXRa partner concentration 30 nM)
How it was run: as §1

[11] = test system: PPARg:RXRa DBDmut IVT, anti-RXR (DBD mutation: RXRa K156A/R161A, NR concentration 270 nM, RXRa partner concentration 90 nM)
How it was run: as §1

[12] = test system: PPARg:RXRa IVT, anti-PPARg (NR concentration 270 nM, RXRa partner concentration 90 nM)
How it was run: as §1

[13] = test system: PPARg DBDmut:RXRa IVT, anti-PPARg (DBD mutation: PPARg1 K132A/R137A, NR concentration 270 nM, RXRa partner concentration 90 nM)
How it was run: as §1

[14] = test system: PPARg DBDmut IVT, anti-PPARg (DBD mutation: PPARg1 K132A/R137A, NR concentration 270 nM)
How it was run: as §1

[15] = test system: PPARg homodimer (NR concentration 180 nM)
How it was run: as §1

[16] = test system: PXR:RXRa (NR concentration 270 nM, RXRa partner concentration 90 nM)
How it was run: as §1

[17] = test system: PXR homodimer (NR concentration 270 nM)
How it was run: as §1

[18] = test system: RARa:RXR (NR concentration 270 nM, RXRa partner concentration 90 nM)
How it was run: as §1

[19] = test system: RARa homodimer (NR concentration 270 nM)
How it was run: as §1

[20] = test system: RARb:RXRa (NR concentration 270 nM, RXRa partner concentration 90 nM)
How it was run: as §1

Sequence	PBM binding z-score [1]	PBM binding z-score [2]	PBM binding z-score [3]	PBM binding z-score [4]	PBM binding z-score [5]	PBM binding z-score [6]	PBM binding z-score [7]	PBM binding z-score [8]	PBM binding z-score [9]	PBM binding z-score [10]	PBM binding z-score [11]	PBM binding z-score [12]	PBM binding z-score [13]	PBM binding z-score [14]	PBM binding z-score [15]	PBM binding z-score [16]	PBM binding z-score [17]	PBM binding z-score [18]	PBM binding z-score [19]	PBM binding z-score [20]
GCTACCAGGCCATTTGGGTCACTCAATGACGGGC	0.22	0.0663	-0.549	0.301	-0.419	1.57	0.923	0.744	-0.356	0.658	2.04	2.77	0.125	-0.407	-0.0143	0.976	0.553	0.919	-0.79	1.59
CAAACTAGGACACGAAAGGTCAAAGTCGAATGAC	5.33	5.73	6.38	5.43	1.98	5.8	6.54	6.27	3.92	5.63	6.64	6.94	2.48	3.31	4.51	5.64	1.78	6.19	3.15	4.52
TCTCGGAGGACACGAAGGTCTGAGCTTTCCAGAG	-0.23	-0.358	-1.07	-0.541	-1.44	0.131	-0.309	0.641	1.91	1.38	1.12	-0.0413	-0.829	-1.69	-0.904	-0.33	-0.787	0.107	-1.21	1.46
AGATGTAGGTTAAGGGTCATTCAGGTTGGTTCGC	5	5.02	2.97	4.61	1.63	6.45	11	9.78	9.52	10.7	7.33	7.46	1.97	1.04	3.44	5.52	3.11	6.2	2.4	3.66
TAGCCTAGGTCTTTGGGCCAGTATAGTACGCATC	-0.684	-0.824	-0.792	-0.788	-0.858	-1.04	0.0223	-0.571	-0.609	-0.513	-0.223	0.546	-1.01	-0.496	-0.656	-0.782	-0.961	-0.806	-0.737	-0.161
CAAACTAGGTCACCGGAAGGTCAAAGGCCGCATG	6.24	5.81	4.23	5.17	1.01	6.34	9.9	7.75	6.27	7.97	8.46	8.84	4.26	3.71	5.53	5.83	1.1	7.5	1.75	5.35
TCATATAGGTAAGACAGGTGAAAGTCGGCATCTA	1.17	1.21	0.129	0.604	0.0128	1.49	0.925	2.42	4.15	3.3	3.27	2.39	0.585	1.03	0.477	0.625	0.645	0.925	1.31	0.61
CGTCGAAGGTCAAAGGTCAGTGAAGAGATGACGG	8.44	6.95	3.31	6.62	1.89	7.42	10.4	8.74	7.87	8.95	3.46	5.8	1.49	1.99	5.11	7.05	1.1	8.65	2.42	5.92
TCTAGCACGCCAGAGGGTCACTCAAGAGGTACGG	1.04	1.11	-0.323	0.821	-0.814	2.01	0.836	1.13	1.71	1.2	0.507	0.0659	-0.875	-0.824	0.566	1.56	-0.773	2.37	-0.679	2.04
TCTAGTTGGTCATAGGTCACACACTCGAAATGCG	3.07	3.34	1.99	3.31	1.25	4.96	8.97	8.03	8.3	8.57	2.59	4.4	1.15	1.18	3.12	3.48	1.07	4.39	1.88	3.22
GATACAGGGTCAGCTAGAGGCCAGAGCATGGAAA	4.96	2.87	-0.62	2.42	-0.712	4.58	3.81	3.58	1.01	2.09	1.04	2.15	0.0195	-0.294	1.76	2.88	-0.095	4.33	-0.0795	4.16
TCTAGTTGCTCACGGAGGTCACACACGACGGGTA	2.59	3.1	1.86	3.22	0.53	3.62	1.55	2.79	3.16	2.76	1.58	2.24	0.833	0.565	2.53	4	0.832	4.2	0.559	3.25
TGAATGATGTTAAAGATCAGGGAACGTGGCGTCG	0.0753	0.0362	-0.207	-0.167	0.281	0.925	1.32	2.98	1.82	2.49	-0.672	0.00051	0.678	0.88	0.216	-0.226	0.0908	-0.242	0.502	-0.0162
TCATGTAGATCAACAGGAGGTTAAGAAAGATCGA	0.191	1.12	0.0437	0.814	-0.691	1.38	0.396	1.35	2.65	1.97	1.44	0.504	0.449	0.653	-0.00792	0.814	-0.17	1.3	0.399	0.499
CCTACTGGGCCAAAGTTCATTGATTCCAATGCTC	2.2	3.36	4.36	2.6	0.0133	5.47	10.9	9.53	9.33	11.8	4.73	6.06	-0.1	-0.115	4.94	4.5	8.31	2.99	0.508	3.13
